Compound activity deposited in PubChem BioAssay by National Center for Advancing Translational Sciences (NCATS).
Compounds with a hit are over-represented: about 7.6% of the library has one in this group of screens.
BRCA1 expr up = BRCA1 expression activation; MCF7-BRCA1-FFLuc reporter, luminescence, 48 h; response scale: scaled: vehicle 0%, 10 µM genistein 100%; AID 624202; Potency, µM (top dose mostly 46.1 µM), inactives show at the highest dose activation, hits mostly activators; 1.1% of 380,000 active; note: potency is the fitted concentration of half-maximal effect; nearly all actives have a fitted effect of over 80% in size
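Quantitative HTS in MCF7 cells stably reporting BRCA1 expression via firefly luciferase. Compound treatment lasts 48 h at 37 °C in phenol-red free MEM. Activation is expressed relative to genistein at 10 microM and DMSO.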
VP16 counter = counter-screen for ROR gamma inhibitors: Gal4-VP16 reporter | Potency, µM (top dose mostly 53.6 µM), without a hit: top-dose activity, negative = inhibition, hits mostly inhibitors | 3.5% of 310,000 active | Drosophila S2 Gal4-VP16 UAS-luciferase, luminescence, 20 h;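 note: Gal4-VP16 expression switched on by copper sulfate through the metallothionein promoter; potency is the fitted concentration of half-maximal effect; % is set by controls: 0 for no effect and ±100 for the full control effect; nearly all actives have a fitted effect of over 50% in size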
RORg inh = ROR gamma (mouse) transcription inhibition; P51450; Drosophila S2 Gal4-RORgamma UAS-luciferase reporter, 20 h; Potency, µM (doses to about 53.6 µM), without a hit: top-dose activity change, negative = inhibition, most hits filed as inhibitors; 5.4% of 310,000 active; note: potency is the fitted concentration of half-maximal effect; % is set by controls: 0 for no effect and ±100 for the full control effect; nearly all actives have a fitted effect of over 60% in size
Target sequence (P51450 whole entry, looked up, the tested form may be a part): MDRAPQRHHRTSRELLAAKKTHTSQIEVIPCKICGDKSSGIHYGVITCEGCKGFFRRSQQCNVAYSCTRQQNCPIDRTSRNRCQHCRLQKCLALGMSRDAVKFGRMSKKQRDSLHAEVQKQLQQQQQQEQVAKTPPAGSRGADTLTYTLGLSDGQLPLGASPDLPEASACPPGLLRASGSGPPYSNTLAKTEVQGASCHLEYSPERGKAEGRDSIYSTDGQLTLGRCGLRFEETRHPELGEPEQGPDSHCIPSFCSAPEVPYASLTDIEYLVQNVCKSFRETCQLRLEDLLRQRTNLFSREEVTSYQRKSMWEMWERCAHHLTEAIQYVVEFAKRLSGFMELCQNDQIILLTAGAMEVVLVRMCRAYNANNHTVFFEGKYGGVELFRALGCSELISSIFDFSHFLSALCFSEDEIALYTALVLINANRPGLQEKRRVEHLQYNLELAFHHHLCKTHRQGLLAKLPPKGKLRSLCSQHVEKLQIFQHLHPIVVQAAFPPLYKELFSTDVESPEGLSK
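Drosophila S2 cells stably expressing Gal4-DBD/mouse RORγ fusion under metallothionein promoter plus UAS-luciferase; compound 1 h, then 700 uM CuSO4 induction for 20 h at ambient temperature; inhibition read as reduced luminescence.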
ELG1 DNA repair = inhibitors of ELG1-dependent DNA repair in HEK293T cells; HEK293T ELG1-luciferase reporter, luminescence, 16 h; DNA damage induced by 5-fluorouridine; Potency, µM (doses to about 46.1 µM), without a hit: at the highest dose activity change, negative = inhibition, actives largely listed as inhibitors; 2.3% of 330,000 active; note: potency is the fitted concentration of half-maximal effect; % is set by controls: 0 for no effect and ±100 for the full control effect; nearly all actives have a fitted effect of over 55% in size
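Luminescence from the luciferase reporter, measured 30 min after ONE-Glo reagent at room temperature, was the read-out. Beforehand, 2,000 cells per well were exposed for 16 hr at 37 °C to 5-fluorouridine together with compound or vehicle.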
p53 reactivator = re-activators of mutant p53; H1299 p53-A138V BP100-luciferase reporter, luminescence, 24 h; Potency, µM (top dose mostly 92.2 µM), for inactives: top-dose activity change, positive = activation, actives largely listed as activators; 0.063% of 320,000 active; note: potency is the fitted concentration of half-maximal effect; % of control where 0% means no effect; nearly all actives have a fitted effect of over 45% in size
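p53-null H1299 cells stably carrying temperature-sensitive p53-A138V and a BP100-luciferase reporter were pinned with compounds (4-point, 1:5 series) and held 24 hrs at 37 deg C. Luminescence was read 10 min after detection reagent.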
Giardia killer = Giardia lamblia killing | activity change, % at 7.66 µM, hits read low | AID 540267 | Giardia lamblia trophozoite viability | 0.15% of 340,000 active; in the data active = activity change below about -80%; inconclusive = between about -30% and that limit;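 note: parasites exposed to compound for two days anaerobically before the ATP read; % is set by controls: 0 for no effect and ±100 for the full control effect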
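Luminescence from cellular ATP indicates surviving trophozoites (100 cells/well) following 48 hrs anaerobic compound treatment at 37 deg C; signal develops 15-30 min at room temperature.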
Numbers without * were called inactive; ? = inconclusive; . = no result given; [ ] = another dose, or the depositor's remark. Unless noted, calls come from the whole dose curve; as a rule, active = well fitted curve in the direction sought with a large enough effect; inconclusive = small, poorly fitted or top-dose-only effect, or another doubt; inactive = no such curve, though single readings can be large; an effect the other way counts as inactive or inconclusive.

SMILES	BRCA1 expr up	VP16 counter	RORg inh	ELG1 DNA repair	p53 reactivator	Giardia killer
Cc1cccc(C(=O)NC(=S)Nc2ccc(S(=O)(=O)N3CCCCC3)cc2)c1	-49%	10µM*	14µM*	?	1%	18
O=C(NNC(=O)c1ccccn1)c1cccc([N+](=O)[O-])c1	-58%	?	10µM*	12µM*	3%	-13
O=C(NNC(=S)Nc1ccccc1)c1cccs1	-6%	-21%	-23%	?	?	-2
COc1ccc(-c2csc(NC(=O)CSc3nnnn3C)n2)c(OC)c1	-1%	.	.	2%	5%	59
Cc1ccccc1NC(=O)c1ccccc1NC(=O)c1cccs1	-3%	23%	33%	-1%	5%	?
O=C(N/N=C/c1c[nH]c2ccccc12)c1ccn[nH]1	79%	-7%	42%	?	14%	31
O=C(Nc1nnc(-c2ccc(F)cc2)o1)c1ccco1	-6%	5µM*	?	16%	4%	-7
S=C(NCCc1ccccc1)NCCc1ccccc1	?	10µM*	7.1µM*	?	?	2
O=C(O)c1ccc(-c2ccc(OS(=O)(=O)c3ccccc3F)cc2)cc1	13µM*	?	?	?	10%	0
COc1ccc(NC(=O)CC2C(=O)N(c3ccc(Cl)cc3)C(=S)N2NC(=O)c2cccc(F)c2)cc1 (configuration not stated)	-23%	18µM*	10µM*	-1%	7%	7
O=S(=O)(Cc1ccccc1)NCC1CCCN(Cc2cccc3nonc23)C1 (configuration not stated)	-10%	8%	3%	-4%	-1%	4
O=c1c2ccccc2[nH]c(=S)n1CCc1ccccc1	19%	3.2µM*	1.6µM*	?	16%	6
CCCCCN(C(=O)CCC(=O)OCC(=O)Nc1cccc(SC)c1)c1c(N)n(CCCC)c(=O)[nH]c1=O	-12%	.	.	1%	-4%	5
CC(=O)/C(N=Nc1ccc(SC(F)F)cc1)=C(\C)O	-22%	1%	33%	-4%	3%	43
COc1ccc(NC(=O)c2cncc(Br)c2)cc1S(=O)(=O)N1CCCCC1	-38%	-9%	?	15µM*	-11%	2
CCCC(=O)Nc1cc(-c2nc3ncccc3o2)ccc1Cl	-25%	-4%	?	15%	9%	19
Cc1ccccc1C(=O)N1CCN(c2ccc(NC(=O)c3ccco3)cc2Cl)CC1	-77%	6.3µM*	?	2.1µM*	-32%	8
C(=N\Nc1nc(-c2ccccn2)nc2ccccc12)/c1ccccc1	-46%	0.5µM*	0.089µM*	?	?	19
COc1ccc(/C=C/C(=O)Nc2cccc(S(=O)(=O)NC3=NCCCCC3)c2)cc1	7.9µM*	-7%	-8%	?	4%	-21
Brc1ccc2cccnc2c1	-4%	-2%	-21%	0%	-4%	2
Cc1cc(C)cc(NC(=O)Nc2cccc(S(N)(=O)=O)c2)c1	-15%	3%	?	-4%	-5%	-20
COc1ccc(OC)c(NC(=O)Nc2cccnc2)c1	-18%	2%	0%	-5%	7%	14
O=C(Nc1ccc(N2CCN(C(=O)c3cccs3)CC2)c(Cl)c1)c1ccco1	12%	-2%	?	21µM*	2%	0
Cc1cc(C)n(-c2nc3ccccc3nc2N2CCC(C)CC2)n1	-30%	?	?	-12%	0%	4
N#Cc1ccc(OCC(=O)NCCCn2ccnc2)cc1	-3%	.	.	18%	2%	-5
SMILES	BRCA1 expr up	VP16 counter	RORg inh	ELG1 DNA repair	p53 reactivator	Giardia killer
O=C(N/N=C/c1ccc([N+](=O)[O-])s1)c1ccncc1	-109%	4.5µM*	4.5µM*	?	-50%	?
COc1ccc(-c2nnc3n2N=C(c2cccc(OC)c2)CS3)cc1	.	-5%	-27%	.	.	.
COc1ccc(C(=O)NCC(=O)OCC(=O)NCCC2=CCCCC2)cc1	5%	6%	-15%	9%	3%	5
Cn1cc(C(=O)c2ccc(Cl)cc2Cl)cc1C(=O)O	-11%	2%	16%	1%	-12%	-9
CCOc1ncccc1C(=O)OCc1c(F)cccc1Cl	12%	-9%	18%	-5%	-1%	-6
CCN1CCN(c2nc(-c3ccncc3)nc3ccccc23)CC1	.	-6%	-26%	0%	-4%	.
Cc1ccc2c(c1)COc1c3ccc(C(=O)N4CCOCC4)cc3nn1-2	4.5µM*	3%	-24%	?	24%	-5
O=C(Nc1cccnc1Cl)c1cc(-c2ccc(O)cc2)on1	8%	-6%	-27%	-4%	22%	5
C/C(=N\NC(=O)c1c(Br)cnn1C)c1ccc(NC(=O)c2ccc(F)cc2)cc1	7.9µM*	27%	-21%	?	26%	5
COc1ccc(CC(=O)NC(=S)Nc2ccc(S(=O)(=O)NC(C)(C)C)cc2)cc1	-20%	-6%	13µM*	-17%	-3%	-11
Brc1ccc2ncnc(Nc3ccc(N4CCOCC4)cc3)c2c1	-65%	22%	?	6.5µM*	-2%	-4
COc1ccc(C(=O)CCC(=O)N2CCN(c3ccccc3)CC2)cc1	4%	0%	0%	-17%	8%	-11
N#C/C(=C/c1ccc(N2CCOCC2)o1)c1ccc(Br)cc1	-32%	5.6µM*	-91%	?	-9%	10
Nc1nc(CSc2nc3ccccc3s2)nc(N2CCCCC2)n1	59%	13µM*	6.3µM*	-11%	-5%	-1
Cc1ccnc(NC(=O)CNC(=O)c2ccco2)c1	11%	.	.	?	6%	-2
Cc1ccc(/C=N/NC(=O)c2ccc3c(c2)OCCO3)s1	2.5µM*	?	5.6µM*	?	12%	-9
Cc1ccccc1CSc1nc2ccccc2c(=O)n1C	-36%	.	.	5%	-1%	4
S=C(NCCc1ccccc1)Nc1ccc(Cl)cc1	?	?	6.3µM*	?	?	-20
CSc1nsc(SC)c1C(=O)Nc1ccc(C(C)(C)C)cc1	-10%	?	42%	18µM*	-2%	-8
